# High-throughput results from PubChem BioAssay.
# A selection: hits, their analogues and other compounds. The true share with any hit is near 1.4%.
# RAD52 inh: blocks human RAD52 DNA annealing | P43351 | recombinant RAD52 DNA annealing, FRET fluorescence | inhibition, % at 18.7 µM | 360,000 compounds, 0.46% hits | AID 651710;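 active = every replicate showing at least 50% inhibition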
# Target sequence (P43351 whole entry, looked up): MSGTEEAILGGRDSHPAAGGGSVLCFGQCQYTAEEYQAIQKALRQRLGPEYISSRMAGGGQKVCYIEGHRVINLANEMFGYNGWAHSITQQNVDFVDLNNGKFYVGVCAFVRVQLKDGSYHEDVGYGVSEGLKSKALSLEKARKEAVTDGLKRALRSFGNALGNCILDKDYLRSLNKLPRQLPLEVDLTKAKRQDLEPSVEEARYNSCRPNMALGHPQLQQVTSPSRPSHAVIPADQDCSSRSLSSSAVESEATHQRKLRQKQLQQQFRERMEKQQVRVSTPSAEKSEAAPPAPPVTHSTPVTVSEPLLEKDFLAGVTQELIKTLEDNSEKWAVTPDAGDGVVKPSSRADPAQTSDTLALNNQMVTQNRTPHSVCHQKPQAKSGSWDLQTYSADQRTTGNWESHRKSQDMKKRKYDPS
# INS-1E GSIS act: primary screen for activators of insulin secretion dependent on glucose, INS-1E cells, GLuc reporter luminescence | INS-1E GLuc reporter insulin secretion, 2-3 h | activation, % at 16.6 µM | 370,000 compounds, 0.61% hits;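 active = lowest replicate activation of at least 40%, so every replicate reaches that level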
# AF4-AF9 inh: blocks AF4 peptide binding to human AF9. AlphaScreen, biotin-AF4 peptide binding to FLAG-AF9. inhibition, % at 10 µM. 350,000 compounds, 0.47% hits;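 active = every replicate reaching a set inhibition limit, whatever the replicate mean, cut at about 25% in these data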
# ERAP1 inh: blocks human ERAP1 aminopeptidase activity | Q9NZ08 | recombinant ERAP1, Leu-AMC fluorescence, 60 min | inhibition, % at 10.7 µM | 340,000 compounds, 0.15% hits | AID 652197;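 active = mean replicate inhibition of at least 30%, or all replicates individually reaching that 30% level; inactive = mean below 30% and not every replicate reaching it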
# PGC1a acetyl inh: modulators of PGC1a acetylation; U2OS PGC1a acetylation, AlphaScreen anti-acetyl-lysine; with virally co-expressed GCN5 acetyltransferase; inhibition, % at 15.6 µM; 350,000 compounds, 0.17% hits; AID 651687;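 active = every replicate shows inhibition of at least 40%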
# RAD54 inh: inhibitors of human RAD54 branch migration; Q92698; RAD54 Holliday junction branch migration, FAM/BHQ fluorescence; inhibition, % at 10.4 µM; 360,000 compounds, 0.14% hits; AID 602329;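 active = mean normalized replicate activity at least 40 and at least half of replicates scoring 40 or more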;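 note: inhibitors cause a drop in the FAM fluorescence signal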
# Numbers stand for hits; n = inactive; x = not tested or not shown; ! = a repeat was not active.
SMILES,RAD52 inh,INS-1E GSIS act,AF4-AF9 inh,ERAP1 inh,PGC1a acetyl inh,RAD54 inh
Oc1ccccc1C=NCC(O)c1ccccc1 (stereo not drawn),n,n,n,n,x,n
CCCCN(C(=O)c1ccc([N+](=O)[O-])o1)c1c(N)n(CC(C)C)c(=O)[nH]c1=O,n,n,n,87,n,n
C[C@@H]1CCCCO[C@@H](CN(C)C(=O)CCC(F)(F)F)[C@H](C)CN([C@@H](C)CO)C(=O)c2cc(NS(=O)(=O)c3ccc(Cl)cc3)ccc2O1,n,n,n,n,n,n
Cc1c(Cc2ccccc2)sc(NC(=O)c2ccco2)c1C(N)=O,x,86,x,x,n,n
CN(C)C(=O)c1ccc(-c2ccccc2[C@@H]2[C@H](C#N)N(C(=O)C3CCCC3)[C@H]2CO)cc1,n,n,n,n,x,x
C[C@@H]1CN([C@@H](C)CO)C(=O)c2cc(C#CCc3ccccc3)cnc2O[C@@H]1CN(C)CC1CC1,n,n,n,n,n,x
O=C(Nc1ccccc1)N1C[C@H]2[C@@H](c3ccccc31)[C@H](CO)N2Cc1ccccc1,n,n,n,n,n,n
CC(C)CC(=O)NC(c1cccs1)c1ccc2cccnc2c1O (stereo not drawn),x,x,x,x,n,x
CCOc1ccc(CCNC(=O)COC(=O)c2cccnc2SC)cc1OCC,n,55,n,n,x,x
COc1cccc(-c2nc(N3CCCCC3C)c3ccccc3n2)c1O (stereo not drawn),x,x,x,x,n,n
CCOc1nc(-c2ccc(Cl)cc2)nc2ccccc12,x,n,x,x,x,x
COc1ccccc1N1CCN(Cc2cc(Br)c(O)c3ncccc23)CC1,n,x,26.8,n,n,n
Cc1ccccc1NC1=C/C(=N\S(=O)(=O)c2cccs2)c2ccccc2C1=O,x,x,x,x,88,n
COc1ccc2c3c([nH]c2c1)[C@H](CO)N(Cc1cccc(F)c1)CC31CN(CC2CC2)C1,n,n,n,n,n,x
COc1cccc(/C=N/Nc2ncnc3c2[nH]c2ccc(C)cc23)c1OC,n,n,n,x,x,x
COc1cccc(CN2C[C@@H]3N[C@H](C2)C3c2ccc(-c3ccccc3F)cc2)c1 (stereo partly drawn),64!,n,n,n,n,x
COc1ccc(CCNC(=O)COC(=O)c2ccc(C)s2)cc1,n,n,n,n,n,n
COc1cccc2c1C(=O)c1c(O)c3c(c(O)c1C2=O)C[C@@](O)(C(C)=O)C[C@@H]3O[C@H]1C[C@H](N)[C@H](O)[C@H](C)O1,n,x,31,n,51,n
CCNC(=S)N1CCN(CCN2C(=O)c3cccc4cccc(c34)C2=O)CC1,n,n,n,n,n,n
O=C(NCc1ccccc1)C(c1ccco1)N(C(=O)c1csnn1)C1CC1 (stereo not drawn),n,n,41,n,n,n
CN1CCc2cc3c(c4c2[C@H]1[C@H](O)c1ccccc1-4)OCO3,n,x,n,n,x,99
Cc1ccc(Sc2ccc(CN3CCCCC3)cc2[N+](=O)[O-])cc1,n,n,29.1,n,x,x
C[C@H]1[C@@H](c2ccccc2)Oc2c(Cl)cccc2S(=O)(=O)N1C,n,122,n,n,x,x
CC(C)OCCCNC(=O)c1c(N)n(/N=C/c2ccccn2)c2nc3ccccc3nc12,x,76.2,x,x,x,n
O=C(NC1CCCC1)C(C1CC1)n1c(-c2ccccn2)nc2ccccc21 (stereo not drawn),n,42.8,x,n,x,x
CC(=O)Nc1ccc(C=NNC(=O)CCCC(=O)NN=Cc2ccc(NC(C)=O)cc2)cc1,n,41,n,n,n,n
COc1ccc(CN(C)C[C@@H]2OCCCC[C@H](C)Oc3ccc(NS(=O)(=O)c4ccc(Cl)cc4)cc3C(=O)N([C@H](C)CO)C[C@@H]2C)cc1,55.3,n,n,n,n,n
COc1cccc(-c2ccc(C3[C@@H]4CN(Cc5ccccn5)C[C@H]3N4)cc2)c1 (stereo partly drawn),x,n,x,x,n,x
C[C@@H]1CCCCO[C@H](CN(C)Cc2ccc3c(c2)OCO3)[C@@H](C)CN([C@@H](C)CO)C(=O)c2cc(NC(=O)Nc3ccccc3)ccc2O1,n,n,n,n,n,n
